We go through 8 compounds from PubChem BioAssay (EPA / NIEHS).

Experiment [1] can be described thus: TOX21_p53_BLA_p2_viability: Viability Assessment in the Tox21 HCT-116 p53 Agonism Beta-lactamase Assay, Phase 2 (AID 2283591).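 Further: actives lower the ATP signal meaning cytotoxicity.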 The method in brief:
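Cytotoxicity readout: CellTiter-Glo ATP luminescence, 30 min at room temperature, after the beta-lactamase read. Cells were HCT116 exposed 16 h at 37C to compounds pin-transferred at 217-fold dilution from DMSO stocks.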

In experiment [2] the target is Cellular tumor antigen p53 (Homo sapiens) (UniProt P04637). Kind of experiment: TOX21_p53_BLA_p2_ratio: Tox21 HCT-116 p53 Agonism Beta-lactamase Assay, Ratio, Phase 2 (AID 2283592). In a few lines: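 First, HCT116 reporter cells settle for 5 h at 37C. Next, DMSO compound solutions are pinned in (217-fold dilution) and left 16 h. Finally, CCF4-AM substrate is loaded 2 h at room temperature and the 460/530 nm ratio read.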
Chain of Cellular tumor antigen p53 (Homo sapiens) (P04637 whole entry, looked up): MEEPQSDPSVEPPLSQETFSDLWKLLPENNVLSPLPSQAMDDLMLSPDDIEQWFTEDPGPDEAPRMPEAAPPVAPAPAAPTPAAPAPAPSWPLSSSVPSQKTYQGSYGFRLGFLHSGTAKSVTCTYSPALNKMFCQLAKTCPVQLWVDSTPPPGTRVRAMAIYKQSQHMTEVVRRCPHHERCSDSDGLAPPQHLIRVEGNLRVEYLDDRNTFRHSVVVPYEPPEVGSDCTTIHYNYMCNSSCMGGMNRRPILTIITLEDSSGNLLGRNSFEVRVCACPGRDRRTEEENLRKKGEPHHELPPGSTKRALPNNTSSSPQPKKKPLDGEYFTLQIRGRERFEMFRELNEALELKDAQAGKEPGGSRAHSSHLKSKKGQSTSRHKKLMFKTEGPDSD

Experiment [3] can be described thus: TOX21_p53_BLA_p3_viability: Viability Assessment in the Tox21 HCT-116 p53 Agonism Beta-lactamase Assay, Phase 3 (AID 2283593).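 Further: cells exposed to compound for 16 h before reading.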 The method in brief:
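Cellular ATP was quantified by CellTiter-Glo luminescence, read after 30 min at room temperature. Beforehand, HCT116 cells (4000/well) received compound 5 h post-seeding, 217-fold diluted from DMSO, then incubated 16 h at 37C.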

For experiment [4], the target named is Cellular tumor antigen p53 (Homo sapiens) (UniProt P04637). The experiment in a line: TOX21_p53_BLA_p3_ratio: Tox21 HCT-116 p53 Agonism Beta-lactamase Assay, Ratio, Phase 3 (AID 2283596). In a few lines:
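Cells were seeded at 4000/well, rested 5 h at 37C, then dosed with DMSO compound solutions (217-fold dilution) for 16 h. CCF4-AM substrate was loaded for 2 h at room temperature, and the 460/530 nm emission ratio was fitted for gain of signal versus DMSO.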

Experiment [5] is described as follows: TOX21_p53_BLA_p4_viability: Viability Assessment in the Tox21 HCT-116 p53 Agonism Beta-lactamase Assay, Phase 4 (AID 2283597).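 Further: hits lower the luminescence signal meaning cytotoxicity.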 The method in brief:
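4000 HCT116 cells per well; 5 h attachment; compounds from DMSO, 217-fold dilution; 16 h at 37C. Then CCF4-AM, 2 h RT, followed by CellTiter-Glo, 30 min RT, luminescence. Decrease = cytotoxicity.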

Experiment [6] addresses Cellular tumor antigen p53 (Homo sapiens) (UniProt P04637). The experiment in a line: TOX21_p53_BLA_p5_ratio: Tox21 HCT-116 p53 Agonism Beta-lactamase Assay, Ratio, Phase 5 (AID 2283599). The method in brief:
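Beta-lactamase reporter ratio (blue 460 nm over green 530 nm, 405 nm excitation) after 2 h CCF4-AM loading, in HCT-116 cells exposed 16 h at 37 C to compounds pinned at 217-fold dilution. Increases relative to DMSO baseline scored.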

Experiment [7] can be described thus: TOX21_p53_BLA_p5_viability: Viability Assessment in the Tox21 HCT-116 p53 Agonism Beta-lactamase Assay, Phase 5 (AID 2283600). The method in brief:
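Decreased CellTiter-Glo luminescence denotes lost viability. Exposure: 16 h at 37C, 5% CO2, with compounds from DMSO stocks diluted 217-fold in wells of 4000 cells.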

In experiment [8] the target is Cellular tumor antigen p53 (Homo sapiens) (UniProt P04637). Kind of experiment: TOX21_p53_BLA_p4_ratio: Tox21 HCT-116 p53 Agonism Beta-lactamase Assay, Ratio, Phase 4 (AID 2283601). In a few lines:
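Signal is the blue/green (460nm/530nm) ratio of cleaved versus uncleaved CCF4-AM substrate, read after 2 h substrate loading. Cells were HCT116 carrying the p53-responsive beta-lactamase reporter, dosed 16 h at 37C, 5% CO2; CellTiter-Glo measured in parallel.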

In experiment [9] the target is Thyroid hormone receptor alpha (Rattus norvegicus) + Thyroid hormone receptor beta (Rattus norvegicus) (UniProt P18113+P63059). The experiment in a line: TOX21_TR_LUC_GH3_Antagonist_Followup: Tox21 GH3 Thyroid Hormone Receptor Antagonism Luciferase Follow-Up Assay (AID 2283942). The method in brief: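 Loss of T3-driven (1.0 nM final) reporter activity in GH3 cells was read by ONE-Glo luminescence after 24 h incubation at 37C; 15-point compound series spanned 92 uM to 5nM final, 1,500 cells/well.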

A short description of experiment [10]: TOX21_TRB_BLA_Antagonist_Followup_viability: Viability Assessment in the Tox21 Thyroid Hormone Receptor beta Antagonism Beta-lactamase (BLA) Follow-Up Assay (AID 2283961). In a few lines: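 HEK293T cells with GAL4-human TRβ LBD and UAS-bla reporter, 3,000 cells/well in 2% charcoal-stripped FBS medium; 11-point concentrations in triplicate, 18 h at 37C. Viability from ATP by CellTiter-Glo luminescence, 30 min RT, same plates.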

For experiment [11], the target named is PGR (gene 5241) (UniProt P06401). Kind of experiment: TOX21_PR_BLA_Followup_Antagonist_ratio: Tox21 HEK293 Progesterone Receptor (PR) Antagonism Beta-lactamase Follow-Up Assay, Ratio (AID 2283934).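 Further: PR-UAS-bla HEK293T cells stimulated with 1 nM R5020 agonist for 16 hr.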 The method in brief:
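Cells are plated, rested 6 hr, then dosed with test compound in DMSO and challenged with 1 nM promegestone. After 16 hr incubation, substrate loading for 2 h at room temperature precedes fluorescence reading; viability is measured in the same wells.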

A short description of experiment [12]: TOX21_PR_BLA_Followup_Agonist_viability: Viability Assessment in the Tox21 HEK293 Progesterone Receptor (PR) Agonism Beta-lactamase Follow-Up Assay (AID 2283935).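 Further: signal loss means lower viability so actives are cytotoxic.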 The method in brief:
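Cells were plated in medium with 2% charcoal-stripped FBS and rested 6 hr. Compounds in DMSO were then added for 16 hr at 37C, followed by the FRET substrate step and CellTiter-Glo luminescence after 30 min.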

Experiment [13] in a line: TOX21_PR_BLA_Followup_Antagonist_viability: Viability Assessment in the Tox21 HEK293 Progesterone Receptor (PR) Antagonism Beta-lactamase Follow-Up Assay (AID 2283936).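 Further: cells exposed to compound with R5020 agonist for 16 h; hits lower the luminescence signal meaning cytotoxicity.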 The method in brief: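 PR-UAS-bla HEK293T cells in medium with 2% charcoal-stripped FBS were treated with compounds plus R5020 for 16 hr at 37C. After the beta-lactamase read, CellTiter-Glo was added to the same wells and luminescence read after 30 min at room temperature.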

The target in experiment [14] is PGR (gene 5241) (UniProt P06401). Kind of experiment: TOX21_PR_LUC_Followup_Antagonist: Tox21 HEK293 Progesterone Receptor (PR) Antagonism Luciferase Follow-Up Assay (AID 2283938).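 Further: curve fitted upward as signal gain over DMSO baseline despite antagonist label.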 In a few lines:
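HEK293-PR-A-luc cells, 3,000/well, preincubated 5 h at 37C before compound addition in DMSO; 16 h compound exposure at 37C. ONE-Glo luciferase luminescence read after 30 min at room temperature, fitted relative to DMSO baseline.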

Experiment [15] can be described thus: TOX21_PR_LUC_Followup_Antagonist_viability: Viability Assessment in the Tox21 HEK293 Progesterone Receptor (PR) Antagonism Luciferase Follow-Up Assay (AID 2283940). The method in brief:
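HEK293-PR-A-luc, 3,000 cells/well; 5 h at 37C/0% CO2; compound pin transfer; 16 h incubation; CellTiter-Glo ATP luminescence, signal loss = cytotoxicity.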

For experiment [16], the target named is THRB (gene 7068) (UniProt P10828). Kind of experiment: TOX21_TRB_BLA_Antagonist_Followup_ratio: Tox21 Thyroid Hormone Receptor beta Antagonism Beta-lactamase (BLA) Follow-Up Assay, Ratio (AID 2283958). In a few lines: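 Cells were plated and allowed to attach for 5 h, then dosed with compounds in DMSO at 11 concentrations for 18 h at 37C. Beta-lactamase reporter activity was measured via CCF4-AM FRET as the 460:530 nm ratio.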
Chain of THRB (gene 7068) (P10828 whole entry, looked up): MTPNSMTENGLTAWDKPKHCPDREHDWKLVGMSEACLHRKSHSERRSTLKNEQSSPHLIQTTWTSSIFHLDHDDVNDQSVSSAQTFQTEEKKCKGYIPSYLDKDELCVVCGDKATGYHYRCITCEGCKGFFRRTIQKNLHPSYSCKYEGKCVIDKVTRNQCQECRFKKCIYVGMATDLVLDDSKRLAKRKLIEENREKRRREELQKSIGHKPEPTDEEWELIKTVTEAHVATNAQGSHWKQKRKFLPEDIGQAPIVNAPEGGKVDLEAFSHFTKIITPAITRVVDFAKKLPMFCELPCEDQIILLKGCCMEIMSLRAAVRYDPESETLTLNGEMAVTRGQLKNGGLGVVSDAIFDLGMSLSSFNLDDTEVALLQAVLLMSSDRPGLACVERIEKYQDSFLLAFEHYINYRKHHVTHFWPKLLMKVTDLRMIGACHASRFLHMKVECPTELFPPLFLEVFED

The target is the same in experiment [17]. The experiment in a line: TOX21_TRB_COA_Antagonist_Followup_ratio: Tox21 Thyroid Hormone Receptor beta Antagonism through Coactivator Recruitment Follow-Up Assay, Ratio (AID 2283967). In a few lines:
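Coactivator recruitment to the GST-tagged TRb ligand-binding domain (5.0 nM) was read as the 520/495 nm TR-FRET ratio, using 200 nM fluorescein SRC-2 peptide and 2 nM terbium anti-GST. Scaled between DMSO and T3 wells; loss of signal fitted.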

Experiment [18] can be described thus: TOX21_TR_RXR_BLA_Antagonist_Followup_viability: Viability Assessment in the Tox21 Thyroid Hormone Receptor beta Retinoid X Receptor alpha (RXRa) Antagonism Beta-lactamase (BLA) Follow-Up Assay (AID 2283979). In a few lines: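 Follow-up compounds (11 concentrations, triplicate) were incubated 16 h at 37C/5% CO2 with HEK293T RXRa-bla cells seeded at 2,500/well in charcoal-stripped-serum medium. ATP content by CellTiter-Glo luminescence gave viability; curves fitted in both directions against DMSO.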

Experiment [19] is described as follows: CCTE_Harrill_HTTr_Viability_MCF7: CCTE's 6-hour Cell Viability Assessment for the High-Throughput Transcriptomics (HTTr) Platform, in MCF-7 cells cultured in DMEM + 10% fetal bovine serum, Harrill Lab (AID 2284010; active means hit-call score of the fitted dose curve at least 0.9, where 1 is the maximum; inactive means score below 0.9). In a few lines: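 Read-out is propidium iodide gain of signal by high-content imaging, reflecting membrane integrity loss. Measurements are taken 6 h after dosing, eight concentrations per chemical, with DMSO serving as baseline for bidirectional curve fitting.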

A short description of experiment [20]: CCTE_Harrill_HTTr_Apoptosis_MCF7: CCTE's 6-hour Apoptosis Assessment for the High-Throughput Transcriptomics (HTTr) Platform, in MCF-7 cells cultured in DMEM + 10% fetal bovine serum, Harrill Lab (AID 2284011; active means hit-call score of the fitted dose curve at least 0.9, where 1 is the maximum; inactive means score below 0.9). The method in brief: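 MCF-7 cells in DMEM + 10% FBS exposed 6 h to chemicals over an eight-point dilution series. Caspase-3/7 activation imaged by high-content CellEvent Green staining; fitted bidirectionally versus DMSO.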

Results filed as inconclusive are left out. Calls of active or inactive are those of the source. How the source made its calls, unless noted: active means hit-call score of the fitted dose curve at least 0.9, where 1 is the maximum; inconclusive means response in the unintended direction; inactive means score below 0.9.

Chain of PGR (gene 5241) (P06401 whole entry, looked up): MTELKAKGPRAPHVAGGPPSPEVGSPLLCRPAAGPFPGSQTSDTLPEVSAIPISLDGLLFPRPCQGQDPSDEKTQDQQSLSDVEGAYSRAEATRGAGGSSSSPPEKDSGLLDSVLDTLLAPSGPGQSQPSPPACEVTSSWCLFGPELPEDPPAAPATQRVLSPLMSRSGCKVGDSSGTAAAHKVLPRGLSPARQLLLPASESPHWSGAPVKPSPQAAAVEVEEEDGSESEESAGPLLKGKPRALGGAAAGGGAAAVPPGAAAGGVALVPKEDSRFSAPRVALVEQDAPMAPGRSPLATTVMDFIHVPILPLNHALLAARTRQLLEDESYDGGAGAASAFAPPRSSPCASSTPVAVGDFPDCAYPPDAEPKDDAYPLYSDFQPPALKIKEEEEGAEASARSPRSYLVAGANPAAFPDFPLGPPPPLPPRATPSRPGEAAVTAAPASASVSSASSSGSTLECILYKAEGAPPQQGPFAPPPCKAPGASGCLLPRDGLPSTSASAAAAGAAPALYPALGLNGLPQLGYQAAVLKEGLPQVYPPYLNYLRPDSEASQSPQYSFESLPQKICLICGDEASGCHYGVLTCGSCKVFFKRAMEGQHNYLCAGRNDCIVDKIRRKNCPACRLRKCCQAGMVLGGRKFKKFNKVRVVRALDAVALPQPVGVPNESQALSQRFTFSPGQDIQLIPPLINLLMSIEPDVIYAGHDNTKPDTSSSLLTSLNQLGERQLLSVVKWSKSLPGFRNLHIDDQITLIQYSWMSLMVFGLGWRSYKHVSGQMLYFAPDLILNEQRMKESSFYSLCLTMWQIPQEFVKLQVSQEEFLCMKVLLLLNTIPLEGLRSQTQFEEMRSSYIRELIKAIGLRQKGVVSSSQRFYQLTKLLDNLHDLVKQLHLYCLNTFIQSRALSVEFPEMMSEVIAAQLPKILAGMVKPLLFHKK

As to `CCOC(=O)C=CC(=O)O`, the result in [1], in experiment [2], in experiment [3], in experiment [4], in experiment [5] and in experiment [6] was inactive. In addition, the compound was called inactive in experiment [7] and in experiment [8].

`CC[C@@]1(O)C(=O)OCc2c1cc1n(c2=O)Cc2cc3c(CN(C)C)c(O)ccc3nc2-1`: the AC50 in experiment [1] is 7.02 µM (active); in experiment [2] it was 0.807 µM (active); in [3], 7.35 µM (active); in experiment [4] it was 0.381 µM (active); in experiment [5], 7.74 µM (active); in experiment [6] it was 0.692 µM (active). Moreover, the half-maximal activity concentration (AC50) in experiment [7] is 7.27 µM (active); in [8] it was 6.7 µM (active). For the same compound, the result in experiment [9] and in [10] was inactive.

For `COCCOC(=O)C1=C(C)NC(C)=C(C(=O)OC/C=C/c2ccccc2)C1c1cccc([N+](=O)[O-])c1` (configuration not stated), the compound was called inactive in experiment [1], in [2], in [3], in experiment [4], in [5] and in [6]. In addition, the compound was classed as inactive in experiment [7], in experiment [8], in experiment [12], in experiment [13] and in experiment [15]. The AC50 was 6.12 µM (active) with PGR (gene 5241) [11] and 7.18 µM (active) in the experiment with PGR (gene 5241) [14].

Regarding `Cc1cc(Nc2ccccc2C(=O)O)ccc1Cl`, the compound was called inactive in experiment [1], in [3], in [4], in [7], in [9] and in [10]. Further, the result (with THRB (gene 7068) [17]; in experiment [18]) was inactive. For the same compound, the concentration at half-maximal activity (AC50) in [2] is 8.52 µM (active); in experiment [5] it was 31.9 µM (active); in experiment [6], 17.4 µM (active); in experiment [8], 23 µM (active); in the experiment with THRB (gene 7068) [16], 51.5 µM (active).

Regarding `CC(C)=CCC1=C(O)c2ccccc2C(=O)C1=O`, the call (in experiment [1]; in [3]; in experiment [5]; in experiment [7]; in experiment [9]; with THRB (gene 7068) [16]) was inactive. The compound was called inactive in experiment [10] and in experiment [18]. Also, the AC50 was 1.36 µM (active) in experiment [2]; 1.27 µM (active) in experiment [4]; 1.74 µM (active) in experiment [6]; 2.71 µM (active) in [8]; 31.3 µM (active) with THRB (gene 7068) [17].

`CC(C)C[C@H](NC(=O)[C@H](CCc1ccccc1)NC(=O)CN1CCOCC1)C(=O)N[C@@H](Cc1ccccc1)C(=O)N[C@@H](CC(C)C)C(=O)[C@@]1(C)CO1`: the AC50 in experiment [1] is 0.757 µM (active); in experiment [2], 0.108 µM (active); in experiment [3] it was 1.09 µM (active); in experiment [4] it was 0.121 µM (active); in experiment [5], 0.759 µM (active); in experiment [6], 0.203 µM (active). The AC50 in [7] is 1 µM (active); in experiment [8], 0.109 µM (active); with PGR (gene 5241) [11], 15.9 µM (active); in the experiment with PGR (gene 5241) [14], 8.16 µM (active). In addition, the call in [12], in experiment [13] and in [15] was inactive.

In the case of `O=C(O)c1cc(-c2ccc(F)cc2F)ccc1O`, the outcome in [1], in experiment [2], in experiment [3], in experiment [4], in [5] and in experiment [6] was inactive. For the same compound, the outcome in [8] was inactive.

On to `CC1(C)[C@@H](O[C@H]2O[C@H](C(=O)O)[C@@H](O)[C@H](O)[C@H]2O[C@@H]2O[C@H](C(=O)O)[C@@H](O)[C@H](O)[C@H]2O)CC[C@]2(C)[C@H]3C(=O)C=C4[C@@H]5C[C@@](C)(C(=O)O)CC[C@]5(C)CC[C@@]4(C)[C@]3(C)CC[C@@H]12`, for which the compound was classed as inactive in experiment [1], in experiment [2], in experiment [3], in [4], in experiment [5] and in experiment [6]. Also, the call in [7], in [8], in experiment [19] and in experiment [20] was inactive.
